Assay results taken from PubChem BioAssay AID493169 (National Center for Advancing Translational Sciences (NCATS), 2011).
Inconclusive results are not listed. Where a call stands in place of a potency, no number is given. Calls of active or inactive are those of the source. Calls come from the whole dose curve; as a rule, active = well fitted inhibition curve with a large enough effect; inconclusive = small, poorly fitted or top-dose-only effect; inactive = flat fitted curve, though single readings scatter.

Experiment: CHOP2 Reporter Counterscreen Assay for Inhibitors of Ubiquitin-specific Protease USP2a;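 note: activated enterokinase alone at 50 pM in a cell-free format rather than USP2a or CHOP2; nearly all actives have a fitted effect of over 55% in size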
How it was run: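 Cell-free counterscreen with pre-activated enterokinase alone (50 pM final) in 20mM Tris-HCl pH 8.0, 2mM CaCl2, 2mM beta-mercaptoethanol, 0.05% CHAPS; compound preincubation 30 min RT, reporter substrate 25nM final, fluorescence read after 10 min (Ex 485/Em 531).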
Potency is the fitted concentration of half-maximal effect.

Row | Compound | Potency
1 | NC1=NC2(CCC(c3ccccc3)CC2)n2c(nc3ccccc32)N1 (stereo unspecified) | inactive
2 | CCOc1cc(N2CCOCC2)c(OCC)cc1NC(=O)Cc1cn2ccsc2n1 | inactive
3 | CN(C)CCCN1C(=O)C(=O)/C(=C(/O)c2ccncc2)C1c1cccnc1 (stereo unspecified) | inactive
4 | COc1cccc(NC(=O)CSc2nncn2-c2ccccn2)c1 | inactive
5 | O=C(Nc1ccc(S(=O)(=O)Nc2ncccn2)cc1)c1ccc(S(=O)(=O)N2CCCC2)cc1 | inactive
6 | CN(C)S(=O)(=O)c1cccc(NC(=S)NNC(=O)c2cc3ccccc3cc2O)c1 | inactive
7 | C[C@H](CO)N1C[C@H](C)[C@@H](CN(C)S(=O)(=O)c2cn(C)cn2)Oc2ccc(NC(=O)Cn3cnnn3)cc2C1=O | inactive
8 | COc1ccc2[nH]c(=O)c(CN(C)C(=O)C3CCCCC3)cc2c1 | inactive
9 | CC(C)N(C(=O)c1sc2cc([N+](=O)[O-])ccc2c1Cl)C(C)C | inactive
10 | Cc1ccc(C(C(=O)NC2CCCC2)N2CCc3ccccc32)cc1 (stereo unspecified) | inactive
11 | Oc1ccc(/C=N/NC(=S)N/N=C/c2ccc(O)cc2)cc1 | inactive
12 | C=CC#CC[N+]1(CC#Cc2ccccc2)CCOCC1 | 2.24 µM (active)
13 | O=C(CSc1nc(N2CCCCC2)nc(N2CCCCC2)n1)N1CCN(c2ccccc2)CC1 | inactive
14 | O=C(Nc1cccc(-c2nn[nH]n2)c1)c1ccc(Br)s1 | 3.98 µM (active)
15 | COc1cc(OC)cc(-c2c(C#Cc3ccsc3)c3cc(-c4ccc(OC)c(OC)c4)ccc3n2C)c1 | inactive
16 | COc1c(/C=C2\SC(=Nc3ccccc3Cl)NC2=O)cccc1[N+](=O)[O-] | inactive
